# Data taken from PubChem BioAssay (NCATS).
# Records with an inconclusive call do not appear. A number with no mark means an inactive call. The source made the active and inactive calls. Calls follow the shape of the dose curve; as a rule, active = well fitted cell-killing curve with a large enough effect; inconclusive = small, poorly fitted or top-dose-only effect, or effect the other way; inactive = no such curve, though single readings can be large or run the other way.
# Assays:
# [1] = Quantitative High-Throughput drug screen in 47 multiple myeloma cell lines against the NCATS MIPE library collection: KMS34_JCRB cell viability assay (AID 1918985); also: nearly all actives have a fitted effect of over 40% in size
# Procedure, shortened: (§1)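 ATP-based luminescence (CellTiter-Glo, 5 min RT incubation) quantified surviving cells following two days' treatment with MIPE 4.0 agents at 37 °C, 5% CO2.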
# [2] = Quantitative High-Throughput drug screen in 47 multiple myeloma cell lines against the NCATS MIPE library collection: OPM1_PLB cell viability assay (AID 1918989); also: nearly all actives have a fitted effect of over 40% in size
# Procedure, shortened: as §1
# [3] = Quantitative High-Throughput drug screen in 47 multiple myeloma cell lines against the NCATS MIPE library collection: XG1_PLB cell viability assay (AID 1919866); also: nearly all actives have a fitted effect of over 35% in size
# Procedure, shortened: as §1
# [4] = Quantitative High-Throughput drug screen in 47 multiple myeloma cell lines against the NCATS MIPE library collection: OCIMY7_PLB cell viability assay (AID 1918987); conditions: OCI-MY7 myeloma viability, CellTiter-Glo ATP, 48 h; viability (% of DMSO): at 45.8 µM (top of the series); also: nearly all actives have a fitted effect of over 65% in size
# Procedure, shortened: as §1
# [5] = Quantitative High-Throughput drug screen in 47 multiple myeloma cell lines against the NCATS MIPE library collection: SKMM1_PLB cell viability assay (AID 1919863); conditions: SKMM1 myeloma viability, CellTiter-Glo ATP, 48 h; viability: hits give low values; also: nearly all actives have a fitted effect of over 35% in size
# Procedure, shortened: as §1
# [6] = Quantitative High-Throughput drug screen in 47 multiple myeloma cell lines against the NCATS MIPE library collection: U266_ATCC cell viability assay (AID 1919864); also: nearly all actives have a fitted effect of over 35% in size
# Procedure, shortened: as §1
# [7] = Quantitative High-Throughput drug screen in 47 multiple myeloma cell lines against the NCATS MIPE library collection: OCIMY5_PLB cell viability assay (AID 1918988); also: nearly all actives have a fitted effect of over 65% in size
# Procedure, shortened: as §1
# [8] = Quantitative High-Throughput drug screen in 47 multiple myeloma cell lines against the NCATS MIPE library collection: L363_DSMZ cell viability assay (AID 1918984); also: nearly all actives have a fitted effect of over 40% in size
# Procedure, shortened: as §1
# [9] = Quantitative High-Throughput drug screen in 47 multiple myeloma cell lines against the NCATS MIPE library collection: XG6_PLB cell viability assay (AID 1919865); also: nearly all actives have a fitted effect of over 40% in size
# Procedure, shortened: as §1
# Potency is read from the fitted curve at half-maximal effect.
smiles,measurement,setting,value
CC(C)C(=O)Oc1ccc(CO)cc1[C@H](CCN(C(C)C)C(C)C)c1ccccc1,Potency,[1],18.7 µM (active)
same,Potency,[2],inactive
same,Potency,[3],inactive
O=C(O)c1ccc(-c2c[nH]c3ncc(-c4ccccc4)cc23)cc1C1CCCC1,Potency,[1],14.8 µM (active)
same,Potency,[4],8.33 µM (active)
same,viability,[5],132%
same,Potency,[6],inactive
COc1ccc2c(Oc3ccc(NC(=O)c4c(C)n(CC(C)(C)O)n(-c5ccccc5)c4=O)nc3)ccnc2c1,Potency,[1],inactive
same,Potency,[7],26.4 µM (active)
same,Potency,[6],inactive
Cc1cccc(Nc2nc(-c3ccncc3)cs2)c1,Potency,[8],18.7 µM (active)
same,Potency,[2],14.8 µM (active)
same,Potency,[6],inactive
CC(C)OC(=O)C(C)(C)Oc1ccc(C(=O)c2ccc(Cl)cc2)cc1,Potency,[8],inactive
same,Potency,[6],11.8 µM (active)
same,Potency,[9],inactive
O=C1NC(=O)C(=Cc2cccc(C(F)(F)F)c2)S1,Potency,[1],inactive
same,Potency,[7],26.4 µM (active)
same,Potency,[5],14.8 µM (active)
same,Potency,[9],20.9 µM (active)
same,Potency,[3],16.6 µM (active)
O=C(Nc1cc(Cl)cc2c1[nH]c1cnccc12)c1cccnc1,Potency,[7],16.6 µM (active)
same,Potency,[2],inactive
same,Potency,[6],20.9 µM (active)
same,Potency,[9],2.64 µM (active)
same,Potency,[3],5.26 µM (active)
CC(=NNC(=S)N1CCC1)c1ccccn1,Potency,[5],0.0059 µM (active)
CC=CC[C@@H](C)C(=O)[C@H]1C(=O)N[C@@H](C(C)C)C(=O)N(C)CC(=O)N(C)[C@@H](CC(C)C)C(=O)N[C@@H](C(C)C)C(=O)N(C)[C@@H](CC(C)C)C(=O)N[C@@H](C)C(=O)N[C@H](C)C(=O)N(C)[C@@H](CC(C)C)C(=O)N(C)[C@@H](CC(C)C)C(=O)N(C)[C@@H](C(C)C)C(=O)N1C,Potency,[4],16.6 µM (active)
same,Potency,[7],23.5 µM (active)
same,Potency,[5],14.8 µM (active)
COc1cccc(-c2cc(=O)c3ccccc3o2)c1N,Potency,[6],8.33 µM (active)
same,Potency,[3],1.66 µM (active)
Clc1cc(Cl)cc(CNc2ncncc2-c2ccc3c(c2)OCO3)c1,Potency,[4],4.69 µM (active)
same,Potency,[7],20.9 µM (active)
same,Potency,[2],20.9 µM (active)
same,Potency,[5],16.6 µM (active)
same,Potency,[6],inactive
Nc1ncnc2ccccc12,Potency,[7],26.4 µM (active)
same,Potency,[2],inactive
same,Potency,[6],inactive
CN[C@@H](C)C(=O)N[C@H]1CN(C(=O)CC(C)C)CC[C@H]2CC[C@@H](C(=O)NC(c3ccccc3)c3ccccc3)N2C1=O,Potency,[7],20.9 µM (active)
same,Potency,[2],14.8 µM (active)
same,Potency,[9],1.32 µM (active)
CC(C)(C)C(=O)Oc1ccc2c(c1)nc(NC(=O)c1cccc([N+](=O)[O-])c1)n2CCCO,Potency,[7],18.7 µM (active)
same,Potency,[2],inactive
same,Potency,[9],inactive
same,Potency,[3],inactive
CO[C@H]1C[C@@H]2CC[C@@H](C)[C@@](O)(O2)C(=O)C(=O)N2CCCC[C@@H]2C(=O)O[C@H]([C@H](C)C[C@@H]2CC[C@H](OCCO)[C@H](OC)C2)CC(=O)[C@H](C)C=C(C)[C@@H](O)[C@@H](OC)C(=O)[C@H](C)C[C@H](C)C=CC=CC=C1C,Potency,[2],1.05 µM (active)
same,viability,[5],66.8%
NC(=O)c1cnc(-c2ccc(C3(N)CCC3)cc2)c(-c2ccccc2)c1,Potency,[4],1.87 µM (active)
same,Potency,[7],0.187 µM (active)
same,Potency,[9],16.6 µM (active)
same,Potency,[3],inactive
O=c1cc(-c2cccc3c2Sc2ccccc2S3)oc(N2CCOCC2)c1,Potency,[7],20.9 µM (active)
same,Potency,[2],26.4 µM (active)
same,Potency,[5],18.7 µM (active)
same,Potency,[9],18.7 µM (active)
COc1cc(NC(=O)c2ccc(-c3ccc(Cl)cc3)o2)cc(OC)c1,Potency,[4],3.32 µM (active)
same,viability,[5],155%
same,Potency,[6],1.66 µM (active)
same,Potency,[9],1.66 µM (active)
same,Potency,[3],3.32 µM (active)
CC[C@H]1OC(=O)[C@H](C)C(=O)[C@H](C)[C@@H](O[C@H]2O[C@H](C)C[C@H](N(C)C)[C@@H]2O)[C@](C)(OC)C[C@@H](C)C(=O)[C@H](C)[C@H]2N(CCCCn3cnc(-c4cccnc4)c3)C(=O)O[C@]12C,Potency,[4],14.8 µM (active)
same,Potency,[7],26.4 µM (active)
same,Potency,[6],inactive
same,Potency,[9],4.69 µM (active)
same,Potency,[3],inactive
O=C(O)c1ccc(-c2cc3cccnc3c(-c3ccc4nonc4c3)n2)cc1,Potency,[1],14.8 µM (active)
same,Potency,[5],20.9 µM (active)
same,Potency,[6],20.9 µM (active)
same,Potency,[9],20.9 µM (active)
same,Potency,[3],20.9 µM (active)
O=C(N[C@@H](c1ccccc1)[C@@H]1CCCCN1)c1cccc(C(F)(F)F)c1Cl,Potency,[4],inactive
same,Potency,[7],18.7 µM (active)
CO[C@H]1C[C@@H]2CC[C@@H](C)[C@@](O)(O2)C(=O)C(=O)N2CCCC[C@@H]2C(=O)O[C@H]([C@H](C)C[C@@H]2CC[C@H](OC(=O)C(C)(CO)CO)[C@H](OC)C2)CC(=O)[C@H](C)C=C(C)[C@@H](O)[C@@H](OC)C(=O)[C@H](C)C[C@H](C)C=CC=CC=C1C,Potency,[4],14.8 µM (active)
CCNc1cc(NC2CCC(O)CC2)nc(Nc2ccc3c(ccn3Cc3ccccc3)c2)n1 (stereo not given),Potency,[2],29.6 µM (active)
same,Potency,[5],18.7 µM (active)
same,Potency,[9],20.9 µM (active)
C[C@@H]1CCN(C(=O)CC#N)C[C@H]1N(C)c1ncnc2[nH]ccc12,Potency,[7],13.2 µM (active)
same,Potency,[2],inactive
COc1ncc(-c2ccc3nccc(-c4ccnnc4)c3c2)cc1NS(=O)(=O)c1ccc(F)cc1F,Potency,[7],1.48 µM (active)
same,Potency,[5],0.0118 µM (active)
same,Potency,[9],0.0187 µM (active)
c1ccc2c(-c3cnn4cc(-c5ccc(N6CCNCC6)cc5)cnc34)ccnc2c1,Potency,[5],9.35 µM (active)
same,Potency,[6],8.33 µM (active)
N[C@@]1(C(=O)O)CS(=O)(=O)[C@H]2[C@H](C(=O)O)[C@H]21,Potency,[1],inactive
same,Potency,[6],4.18 µM (active)
O=C1C[C@@H](c2ccc(O)cc2)Oc2cc(O)cc(O)c21,Potency,[2],inactive
same,Potency,[9],inactive
same,Potency,[3],inactive
CN1C[C@H]2c3ccccc3Oc3ccc(Cl)cc3[C@@H]2C1,Potency,[7],13.2 µM (active)
same,Potency,[6],inactive
same,Potency,[9],inactive
same,Potency,[3],inactive
CC(=O)O[C@]1(C(C)=O)CC[C@@H]2[C@@H]3C[C@H](C)C4=CC(=O)CC[C@]4(C)[C@H]3CC[C@@]21C,Potency,[7],16.6 µM (active)
same,Potency,[6],20.9 µM (active)
same,Potency,[9],23.5 µM (active)
C=CCc1ccc(O)c(-c2ccc(O)c(CC=C)c2)c1,Potency,[7],18.7 µM (active)
same,Potency,[9],14.8 µM (active)
same,Potency,[3],18.7 µM (active)
